# Laboratory results taken from PubChem BioAssay (NCI).
# Values joined by “and” are separate entries in the source; they are usually repeats but may differ in a detail not shown here. Identical values can stand only once. This is part of a sample that, as a whole, favours compounds with a hit. Of some 83,000 tested, about 20% had one in any assay.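 In brief: 96-well plates, 48 h treatment, single concentration, percent growth endpoint.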 Active and inactive are the calls of the source. Rule for the calls: active = growth percent below 10; inactive = the rest.
# System: MDA-MB-468 breast
# Test: NCI-60 one-dose screen, 48 h (100 = growth as untreated, 0 = no growth, -100 = all killed)
# Conditions: 10 µM unless noted
row,Structure (SMILES),growth
1,C[C@@H]1N=C(c2ccc3ccccc3c2)Nc2nc3ccccn3c2C1=O,50.5% (inactive)
2,COc1ccc2cc(-c3ccc(-c4ccc(C(=N)N)s4)s3)ccc2c1,-51.7% (active)
3,Cc1ccc(-n2c(=S)[nH]c3sc4c(c3c2=O)CCC(=O)C4)cc1,51.1% (inactive)
4,CCCCCCCCCC(C)NC(=O)CCl (stereo not given),95.4% (inactive)
5,COc1cc2ncnc(-n3ncc4cc(NC(=O)Nc5ccccc5)ccc43)c2cc1OC,-67% (active)
6,CSc1nc(Nc2ccc(S(=O)(=O)Nc3ccon3)cc2)c(C#N)c(-c2ccc(Cl)cc2)n1,93.1% (inactive)
7,COc1ccc2c(c1)c(-c1nonc1-c1cn(C)c3ccccc13)cn2C,13.9% (inactive)
8,Cc1ccc2nc(NC(=O)CSC(=S)N3CCN(C)CC3)sc2c1,116% (inactive)
9,C=C1C(=O)O[C@H]2[C@H]1CC/C(COC(=O)c1cc3cc(OC)ccc3[nH]1)=C\CC[C@@]1(C)O[C@@H]21,-76.3% (active)
10,FC(F)c1nc2ccccc2n1-c1nc(N2CCOCC2)nc(N2CCOCC2)n1,-43.2% (active)
11,O=C1Nc2ccc(Cl)cc2/C1=N/N=C(c1ccccc1)c1ccccc1,107% (inactive)
12,COc1cc(OC)c(C(=O)/C=C/c2cccc(C#N)c2)c(OC)c1,-13.8% (active)
13,O=C(CSc1nnc(-c2ccc(Cl)cc2)n1-c1ccccc1)Nc1cccc(Cl)c1,79.8% (inactive)
14,COC(=O)c1ccc(NC(=O)CSc2nc3ccccc3c(=O)n2-c2ccccc2)cc1,104% (inactive)
15,N#Cc1ccc(/C=C/c2cn(-c3ccccc3)nc2-c2cccc([N+](=O)[O-])c2)cc1,64.7% (inactive)
16,O=C(Nc1ccc(-n2cc(-c3ccncc3)c(-c3ccc(Cl)c(O)c3)n2)cc1)N1CCOCC1,112% (inactive)
17,Cn1c2c(c3ccccc31)CCN1C[C@@H]3CCCC[C@H]3C[C@@H]21,-16.1% (active)
18,OC(c1cc(-c2cccc(Cl)c2)nc2ccccc12)C1CCCCN1 (stereo not given),-77.5% (active)
19,CN(C)CCC(=O)Nc1ccc(-n2cc(-c3cccc(NC(=S)Nc4cccc(-c5cn(-c6ccc(NC(=O)CCN(C)C)cc6)nn5)c4)c3)nn2)cc1,-9.56% (active)
20,CC1(c2ccc3ccccc3c2)CCC(=O)O1 (stereo not given),100% (inactive)

row,Structure (SMILES),growth
1,O=C(CC1(O)C(=O)Nc2ccc(Br)cc21)c1ccc(Cl)cc1 (stereo not given),100% (inactive)
2,COc1ccc(/C=N\N2CCOCC2)cc1OC1CCCC1,117% (inactive)
3,Nc1c(C(=O)Nc2ccccn2)sc2nc3c(cc12)CCCCC3,27.7% (inactive)
4,C=C1C(=O)O[C@H]2[C@H]1CC/C(C=Nc1c(N)cc(C(F)(F)F)cc1C(F)(F)F)=C\CC[C@@]1(C)O[C@@H]21,-58.1% (active)
5,Cn1nc(-c2ccccc2)c2c(-c3ccccc3)onc2c1=O,15.1% (inactive)
6,COc1ccc2c(c1)CC/C(=C\c1cncc(Br)c1)C2=O,99.4% (inactive)
7,Cn1cc(-c2csc(-c3cn(CCCN4CCCCC4)c4ccccc34)n2)c2cccnc21,99.8% (inactive)
8,O=C1/C=C/[C@@H](O)[C@@H]2C[C@@H](O)C[C@H]2/C=C/CCC[C@H](CCO)O1,-54.5% (active)
9,Cc1cc2nc3c4cc([N+](=O)[O-])ccc4n(CCN(C)C)c3nc2cc1C,-39.1% (active)
10,Oc1nc(NCCc2ccccc2)sc1/C=C1\C=Nc2ncccc21,-2.06% (active) and -14.5% (active)
11,N#C/C(=C/c1ccc([N+](=O)[O-])cc1)n1nnc2cc(F)c(F)cc21,19.8% (inactive)
12,O=C1c2cccnc2C(=O)c2c1c(C(=O)OCCc1ccccn1)c1ccccn21,-23% (active)
13,O=S(=O)(NCCNc1nccc(-c2c(-c3cccc(O)c3)nc3occn23)n1)c1cccc(F)c1,97% (inactive)
14,CC(=O)NNC(=O)c1sc(NC(C)=O)nc1C,104% (inactive)
15,COc1cc(/C(C#N)=C/c2nc3c(N4CCOCC4)nc(Cl)nc3n2C)cc(OC)c1OC,15% (inactive)
16,Oc1ccc(O)c(-[n+]2ccccc2)c1,91.8% (inactive)
17,C=C(C)[C@@H]1CC[C@]2(C(=O)N3CCN(CC)CC3)CC[C@]3(C)[C@H](CC[C@@H]4[C@@](C)(CCC(=O)N5CCN(CC)CC5)[C@H](C(=C)C)CC[C@]43C)[C@@H]12,43.4% (inactive)
18,C=C1C(=O)O[C@H]2[C@H]1CC/C(CNC(=O)/C=C/c1ccccc1F)=C\CC[C@@]1(C)O[C@@H]21,-45.5% (active)
19,Clc1ccc(N/N=C(\c2ccccc2)c2ccccn2)nc1,-24.9% (active)
20,Cc1cc(-c2cc(O)ccc2Cl)cc2nnc(Nc3ccc(OCCN4CCCC4)cc3)nc12,-69.4% (active)
